Screening data from PubChem BioAssay.
Pol iota inh – inhibitors of human DNA polymerase iota. Q9UNA4. hit rate 1% among 390,000. Potency, µM (highest dose often 115 µM), usual class: inhibitors. Pol iota fluorescent replication assay, 10 min. AID 588590
Target sequence (Q9UNA4 whole entry, looked up): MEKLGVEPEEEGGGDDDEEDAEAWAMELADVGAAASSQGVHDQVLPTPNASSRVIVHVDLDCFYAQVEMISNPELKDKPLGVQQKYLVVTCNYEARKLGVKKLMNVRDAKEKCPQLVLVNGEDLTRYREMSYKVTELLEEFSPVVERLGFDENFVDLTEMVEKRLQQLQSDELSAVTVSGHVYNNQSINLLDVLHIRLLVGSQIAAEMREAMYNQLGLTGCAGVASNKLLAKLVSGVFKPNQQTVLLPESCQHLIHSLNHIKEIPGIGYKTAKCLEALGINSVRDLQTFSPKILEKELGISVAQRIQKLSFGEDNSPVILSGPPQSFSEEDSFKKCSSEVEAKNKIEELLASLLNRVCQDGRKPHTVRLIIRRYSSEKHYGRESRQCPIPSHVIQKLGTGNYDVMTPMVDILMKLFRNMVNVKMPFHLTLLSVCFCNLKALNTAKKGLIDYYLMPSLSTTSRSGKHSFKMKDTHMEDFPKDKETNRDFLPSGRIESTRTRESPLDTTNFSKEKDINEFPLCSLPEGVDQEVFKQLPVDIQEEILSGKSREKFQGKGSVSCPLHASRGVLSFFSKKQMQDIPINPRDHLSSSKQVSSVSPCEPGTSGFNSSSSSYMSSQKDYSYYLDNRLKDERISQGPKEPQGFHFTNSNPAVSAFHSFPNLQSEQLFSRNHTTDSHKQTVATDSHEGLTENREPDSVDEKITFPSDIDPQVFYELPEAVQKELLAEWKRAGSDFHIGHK
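Pol iota at 10 nM preincubated 15 min with compounds at room temperature; reaction started with fluorescent substrate, 50 nM final. Fluorescence read kinetically at 0 and 10 min; buffer-only wells as negative control.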
Pol beta inh – DNA polymerase beta (human) inhibition. Pol beta primer extension/strand displacement, fluorescence kinetic. Potency, µM (titrated, usually from 114 µM), actives largely listed as inhibitors. hit rate 1.3% among 340,000. P06746
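Pol beta (10 nM) and compounds were preincubated 15 min at room temperature, then 50 nM substrate (final) started primer extension/strand displacement. Reads were taken at 0 and 10 min; concentration-response data were fitted to a four-parameter Hill equation.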
POLK inh – DNA polymerase kappa (human) inhibition; purified Pol kappa, fluorescent DNA synthesis assay, 10 min; Potency, µM (highest dose often 107 µM), usual class: inhibitors; hit rate 0.53% among 400,000
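Fluorescent qHTS in 1536-well format: enzyme (10 nM) and compound sat 15 min at room temperature before 50 nM substrate (final) was added. Signal taken at 0 and 10 min; no-enzyme buffer wells were negative controls.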
WRN inhibitor – WRN helicase (human) inhibition; WRN helicase unwinding, fluorescent forked duplex, kinetic; AID 651768; hit rate 0.46% among 360,000; Potency, µM (series often up to 114 µM), most hits filed as inhibitors; Q14191; also: nearly all actives have a fitted effect of over 55% in size
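Primary qHTS, 1536-well format. 20 nM WRN + compound, 15 min RT; start with 100 nM forked fluorophore/quencher duplex, 2 mM ATP (final); kinetic read ex 525/em 598 nm.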
FEN1 inhibitor – human FEN1 inhibition; P39748; Recombinant FEN1 flap cleavage, fluorescence, 15 min; Potency, µM (titrated, usually from 114 µM), usual class: inhibitors; hit rate 0.35% among 390,000; also: nearly all actives have a fitted effect of over 65% in size
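FEN1 at 10 nM, compound pretreatment for 15 min (room temperature), 50 nM final substrate to initiate; endpoint reads at 0 and 15 min; DMSO-only plates used as vehicle background.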
POLH inh – inhibitors of human DNA polymerase eta | hit rate 1.2% among 390,000 | AID 588591 | Potency, µM (highest dose often 114 µM), hits mostly inhibitors | recombinant Pol eta, fluorescent DNA replication assay
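Pol eta (10 nM) was preincubated with compounds for 15 min at room temperature, after which fluorescent replication substrate (50 nM final) was added to start the reaction. Fluorescence was read kinetically at 0 and 10 min.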
Each line names hits and unclear results; the compound was inactive in the other large screens; ! = not confirmed by another sample. Only some compounds are listed: those with a hit (about 2.4% of all), similar ones and a draw of the others. Calls follow the shape of the dose curve; as a rule, active = well fitted curve in the direction sought with a large enough effect; inconclusive = small, poorly fitted or top-dose-only effect, or another doubt; inactive = no such curve, though single readings can be large; an effect the other way counts as inactive or inconclusive.

N#CC1=C2SCN(c3ccc(F)cc3)CN2C(=O)CC1c1cccc(F)c1 (configuration not stated)	none
Cc1ccc2[nH]cc(C(c3ccccc3)c3ccc(C)s3)c2c1 (configuration not stated)	none (no result: WRN inhibitor)
COc1ccccc1NC(=O)C1CCCN(c2ncnc3onc(-c4ccc(F)cc4)c23)C1 (configuration not stated)	none (no result: WRN inhibitor)
Cc1ccccc1-c1cnc(C(O)c2c(C)cccc2C)[nH]1 (configuration not stated)	none (no result: Pol iota inh, Pol beta inh, POLK inh, FEN1 inhibitor, POLH inh)
CC(C)=CC[C@@H](O)C1=CC(=O)c2c(O)ccc(O)c2C1=O	POLK inh 0.89µM (no result: Pol iota inh, Pol beta inh, WRN inhibitor, FEN1 inhibitor, POLH inh)
O=C(O)c1ccc(S(=O)(=O)N(Cc2ccccc2)Cc2ccccc2)cc1	none
O=C(O)c1ccc(NC2=C(n3nnc4ccccc43)C(=O)c3ccccc3C2=O)cc1	Pol iota inh 40µM
CCc1cccc(CC)c1-n1c(SCC(=O)N2CCCc3ccccc32)nc(O)cc1=O	Pol iota inh inconclusive, POLK inh 45µM (no result: Pol beta inh)
O=C(Nc1ccc2nc(-c3cccs3)[nH]c2c1)c1cccs1	Pol iota inh inconclusive, POLH inh inconclusive
NC(CSC(c1ccccc1)(c1ccccc1)c1ccc2c(c1)OCO2)C(=O)O (configuration not stated)	POLH inh 35.5µM (no result: Pol iota inh, Pol beta inh, POLK inh, FEN1 inhibitor)
Cc1ccc(-c2noc(-c3ccc(N4CCCCC4C)c([N+](=O)[O-])c3)n2)cc1 (configuration not stated)	none (no result: WRN inhibitor)
Cc1ccc(CNC(=O)c2ccc3c(=O)n(CCCN4CCCC4=O)c(=S)[nH]c3c2)cc1	Pol beta inh 32µM
COC(=O)c1ccccc1NC1=C/C(=N\S(=O)(=O)c2cccs2)c2ccccc2C1=O	Pol iota inh 1.41µM
COc1ccccc1C(=O)CC(=O)c1ccccc1	none
C[N+](C)(C)CC(=O)N/N=C/c1c2ccccc2cc2ccccc12	Pol beta inh 45µM, FEN1 inhibitor 50µM
Cc1nnc(SCC(=O)Nc2nc(-c3ccccc3)cs2)n1N	none
C[c-]1[c-](C)[c-](C)[c-](C)[c-]1C.[Fe].c1cc2nccc(N3CCCC3)[c-]2c1 (configuration not stated)	Pol iota inh 10µM!, Pol beta inh 4.5µM!, POLK inh inconclusive, FEN1 inhibitor inconclusive, POLH inh 20µM!
CCCCNC(=O)c1nc(C2CCN(S(=O)(=O)c3c(F)cccc3F)CC2)oc1-c1cccc(C(F)(F)F)c1	none (no result: Pol iota inh, Pol beta inh, POLK inh, FEN1 inhibitor, POLH inh)
C#CCOCCOCCOCCNc1nc(N2CCN(C(=O)Cn3cc(CCCN=C(N)N)nn3)CC2)nc(N2CCN(C(=O)[C@H]([C@@H](C)CC)n3cc(CCCCN)nn3)CC2)n1	Pol iota inh inconclusive (no result: Pol beta inh)
Cc1cc(S(=O)(=O)N2CCOCC2)ccc1OCC(=O)NCc1ccco1	none
c1coc(C2Nc3ccccc3C3OCCC23)c1 (configuration not stated)	none
COc1ccc(Cl)cc1NC(=O)CSc1nnc2[nH]c(=O)cc(-c3ccccc3)n12	POLH inh 89µM (no result: WRN inhibitor)
Cc1nc(S/C(=C\c2ccc(OCc3ccccc3Cl)cc2)C(=O)O)n[nH]1	Pol iota inh inconclusive, POLH inh 32µM
CCC1(OC(=O)CN(C)C)C(=O)OCc2c1cc1n(c2=O)Cc2cc3c(N)cccc3nc2-1 (configuration not stated)	Pol iota inh 8.91µM, POLK inh inconclusive, WRN inhibitor inconclusive, FEN1 inhibitor inconclusive, POLH inh 7.94µM (no result: Pol beta inh)
CCCn1cc(S(=O)(=O)CC(=O)Nc2ccc(OCC)cc2)c2ccccc21	Pol beta inh 89.1µM
Cc1ccc(-n2c(SCC(=O)Nc3ccc4c5c(cccc35)CC4)nc(O)c(C)c2=O)cc1	none
CSc1nc(C)c2c(n1)N(c1ccc(O)cc1)CC2	Pol iota inh inconclusive, Pol beta inh inconclusive, POLH inh 35.5µM
CCOc1cc(CNC(=O)c2ccc(NC(=O)c3nsc4ccccc34)cc2)ccc1OC	none (no result: WRN inhibitor)
COc1cccc(-c2[nH]nc3c2C(c2ccoc2)C(C#N)=C(N)O3)c1 (configuration not stated)	Pol iota inh inconclusive, Pol beta inh 35µM, WRN inhibitor inconclusive, POLH inh inconclusive
O=C(Cc1cc(=O)[nH][nH]1)N/N=C/C=C/c1ccccc1	Pol iota inh inconclusive, WRN inhibitor inconclusive, FEN1 inhibitor inconclusive, POLH inh 14.1µM
COc1ccccc1-c1cnc(C(O)c2ccc(CN3CCCC3)cc2)[nH]1 (configuration not stated)	none (no result: Pol iota inh, Pol beta inh, POLK inh, FEN1 inhibitor, POLH inh)
O=C(c1ccc2c(=O)n(Cc3ccco3)c(=S)[nH]c2c1)N1CCN(Cc2ccc3c(c2)OCO3)CC1	Pol iota inh 89µM, POLK inh inconclusive, FEN1 inhibitor inconclusive (no result: Pol beta inh, WRN inhibitor, POLH inh)
CCOc1cc(N2CCOCC2)c(OCC)cc1NC(C)C(=O)N1CCN(CC)CC1 (configuration not stated)	Pol iota inh 13µM, Pol beta inh inconclusive, POLK inh inconclusive, WRN inhibitor inconclusive
COc1ccc(N=Cc2cc(Cc3ccccc3Cl)cc([N+](=O)[O-])c2O)cc1OC	Pol iota inh inconclusive, POLH inh 28µM
COC/C=C/C1=CC2=CC(=O)C(C)(OC(=O)c3cnc4ccccc4n3)C(=O)C2=CN1c1ccc(OC)cc1 (configuration not stated)	Pol iota inh inconclusive, POLH inh inconclusive (no result: Pol beta inh)
CCOC(=O)C1OC1C(=O)NC(CC(C)C)C(=O)NCCC(C)C (configuration not stated)	none (no result: Pol iota inh, Pol beta inh, WRN inhibitor, FEN1 inhibitor, POLH inh)
CC(C)(C)c1ccc(S(=O)(=O)/N=C2\C=C(NS(=O)(=O)c3ccccc3)C(=O)c3ccccc32)cc1	Pol iota inh inconclusive, Pol beta inh inconclusive, WRN inhibitor inconclusive, FEN1 inhibitor inconclusive, POLH inh 79.4µM
O=C1C=C(O)CC(c2ccc(Cl)c(Cl)c2)C1 (configuration not stated)	none
COc1ccc(CCn2c(NN)nc3c2c(=O)[nH]c(=O)n3C)cc1	Pol iota inh 25µM, POLH inh 89µM
